Screening data as filed in PubChem BioAssay.
The list is not random: actives were taken first. Their share in the collection is about 3.5%.
Kir21 block – Kir2.1 (mouse) channel inhibition; P35561; AID 1672; 0.85% of 310,000 active; HEK293-Kir2.1, FluxOR thallium flux fluorescence; active compounds read low; B-score at 10 µM;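 active = fluorescence ratio B-score at or below minus 3 SD of library scores, with starting-brightness B-score within 2 SD, cut at about -4.2 in these data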;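 also: channel flux triggered by added potassium and thallium sulfate stimulus; B-score of peak minus minimum fluorescence over baseline after thallium stimulus; more negative B-score means stronger Kir2.1 block with less thallium influx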
ANO1 activ – mouse TMEM16A channel activation, primary screen; HEK293 TMEM16A/YFP-H148Q/I152L, iodide quench fluorescence; active compounds read low; Q8BHY3; AID 623877; B-score at 10 µM; 0.3% of 340,000 active;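 active = fluorescence-ratio B-score plate-corrected deviation score at least 3 library SD below zero, with starting fluorescence score within 5 deviations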;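 also: channel opened by trigger with iodide after compound preincubation; score built on the fluorescence ratio of max minus min over baseline; more negative score means more quench and so TMEM16A activation or potentiation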
KCNK3 inh – human KCNK3 channel inhibition, primary screen; AID 602410; CHO-KCNK3 thallium flux, FluxOR fluorescence; active compounds read low; 0.84% of 340,000 active; B-score at 10 µM;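 active = B-score under library mean minus 4 SD, starting fluorescence ratio at most library mean plus 5 SD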;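 also: more negative B-score means stronger inhibition of thallium flux through KCNK3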
TMEM16A inh – blocks the mouse calcium-activated chloride channel TMEM16A; HEK293 TMEM16A/YFP iodide influx fluorescence, ionomycin; normalized B-score (activity score, 25-100; higher = stronger inhibition) at 10 µM; 1.2% of 310,000 active; AID 588511;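 active = ratio plate-corrected score three or more library SD toward inhibition, starting fluorescence score within five deviations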;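 also: score derived from kinetic fluorescence span divided by baseline fluorescence per well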
KCNK9 inh – human KCNK9 channel inhibition; HEK293 KCNK9, FluxOR thallium flux fluorescence; active compounds read low; B-score at 10 µM; 1.2% of 310,000 active;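 active = ratio B-score over 3 SD below the library mean, with starting fluorescence within 5 SD of its mean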;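 also: negative B-score means less thallium flux so channel inhibition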
An asterisk follows results filed as active; i = inactive; · = not tested or not shown.

SMILES	Kir21 block	ANO1 activ	KCNK3 inh	TMEM16A inh	KCNK9 inh
O=S(=O)(c1ccc(Cl)cc1)N1CCCC1c1cccnc1 (configuration not stated)	-5.2*	i	i	i	i
CSc1ccc(CNC(C)C(O)c2ccccc2)cc1 (configuration not stated)	-5.5*	i	i	i	i
CCN1CCN(c2cc(N3CCCC3)c([N+](=O)[O-])cc2F)CC1	-4.2*	i	i	i	i
CN1C(=O)NC(=O)/C(=C\C=C\c2ccccc2[N+](=O)[O-])C1=O	0.13	·	·	25*	i
COc1ccc(Cc2nccc3cc(OC)c(OC)cc23)cc1OC	-8.3*	i	i	i	i
CN1Cc2cnnn2-c2ccccc2C1c1ccccc1 (configuration not stated)	·	·	i	·	·
COC(=O)C1=C(c2ccc(F)cc2OCc2ccccc2)C[C@@H]2CC[C@H]1N2C(=O)N1CCC(O)(c2ccc(Cl)cc2)CC1	·	i	i	·	·
Nc1ccccc1-[n+]1c(-c2ccccc2)cc(-c2ccccc2)cc1-c1ccccc1	-5.8*	-9*	i	i	i
COc1ccc(CNC(C)Cc2cccs2)cc1 (configuration not stated)	0.44	-27*	i	i	i
O=S(=O)(NC1CCCCC1)OCC(Cl)(Cl)Cl	0.11	i	i	i	i
CC1(C)C[C@H]2C=C(C=O)[C@]3(C=O)C[C@]3(C)[C@H]2C1	-8.2*	i	i	100*	i
COc1ccc(CCNCc2c(OC)ccc3ccccc23)cc1	-11*	i	i	i	i
COc1ccccc1CN1CCCC(C(=O)c2ccccc2OC)C1 (configuration not stated)	-0.91	i	i	i	i
CCN(CCCl)c1cc(CN(C)C)cc(NC(=O)c2ccc(C(=O)Nc3cc(CN(C)C)cc(N(CC)CCCl)c3)cc2)c1	·	i	i	·	·
CC1CCN(S(=O)(=O)c2ccc(NN=C(C#N)C#N)cc2)CC1	·	·	·	100*	·
N[C@@H]1CCCC[C@H]1N.O=C(O)C(=O)O.[Pt]	0.79	·	·	i	i
O=C(Cn1cc(C(=O)c2ccccc2)c2ccccc21)NCc1ccco1	-1.1	i	i	i	-9*
Brc1ccc2[nH]cc(C=NN3CCCCCC3)c2c1	·	i	i	·	·
O=P(Nc1cccnc1)(Oc1ccccc1Cl)Oc1ccccc1Cl	-4.8*	i	i	i	i
CC(CN(C)C1CCN(C)CC1)c1ccccc1 (configuration not stated)	0.08	i	i	i	i
CC1CN=C(Nc2ccc(F)cc2)S1 (configuration not stated)	1.8	-4.6*	i	i	i
CNc1ccc2oc(C[C@H]3O[C@@]4(CC[C@H]3C)O[C@H]([C@H](C)C(=O)c3ccc[nH]3)[C@H](C)C[C@H]4C)nc2c1C(=O)O	0	-37*	i	100*	i
OC(c1cccc(Cl)c1)(c1cccc(Cl)c1)C1CN2CCC1CC2 (configuration not stated)	-4.7*	i	i	i	i
O=C(COc1ccc(Cl)cc1)N(c1ccccc1Cl)C1CN2CCC1CC2 (configuration not stated)	-1.3	i	i	i	i
c1ccc(CNc2c3c(nc4ccccc24)CCC3)cc1	-6.6*	i	i	i	i
SMILES	Kir21 block	ANO1 activ	KCNK3 inh	TMEM16A inh	KCNK9 inh
COc1cc2cc(C(=O)N3CC(COS(C)(=O)=O)c4ccc(O)cc43)[nH]c2c(OC)c1OC (configuration not stated)	·	i	i	·	·
O=c1oc2ccccc2c(O)c1C(c1ccc([N+](=O)[O-])cc1)c1c(O)c2ccccc2oc1=O	0.19	i	i	·	i
COc1ccc(CCNCc2ccccc2)cc1	-2.9	i	i	i	i
Cc1cc(OCC(=O)N[C@H](C(=O)O)c2ccccc2)c2c3c(c(=O)oc2c1)CCC3	3.4	-16*	i	i	i
COc1ccc(-c2cc(-c3ccccc3)[n+](C)c(-c3ccccc3)c2)cc1	-2.5	i	i	i	i
CC(C)CNC(=O)/C=C/C=C/CCCCCC/C=C/c1ccc2c(c1)OCO2	·	i	-9.4*	·	·
CCc1ccccc1NC(=O)CNCc1ccccc1	0.33	i	i	i	i
Cc1ccc(C(=O)N[C@@H](C)CN2C3=NC[C@@H](Cc4ccccc4)N3C[C@H]2Cc2ccc(O)cc2)cc1Br	-5.7*	·	·	i	i
Oc1ccc(C(=C(Cl)Cl)c2ccc(O)cc2)cc1	-5.6*	·	·	i	i
N#CC(C#N)=NNc1ccc(S(N)(=O)=O)cc1	0.76	i	i	i	i
CC(CC(C)(C)N1CC1)=NNC(=O)Nc1cccc2ccccc12	·	i	i	·	·
CCCCCCCSc1cc(OC)c(CCN(C)C)cc1OC	-9.9*	i	i	i	i
Cc1cc(N2CCCCC2)ccc1C=C1C(=O)N(C)C(=S)N(C)C1=O	-0.43	i	i	i	i
COc1ccc(NP(=O)(Oc2ccc(Cl)cc2)Oc2ccc(Cl)cc2)cc1OC	0.75	i	i	i	-7.1*
CNCC(O)c1cc(OCc2ccccc2)c(OCc2ccccc2)cc1F (configuration not stated)	-6*	i	i	i	i
CC(C)CNc1c2c(nc3ccccc13)CCC2	-0.08	i	i	i	i
CC1=NN=C(c2ccc(N)cc2)c2cc3c(cc2C1)OCO3	·	i	i	i	·
NC(N)=N/N=C/c1ccc(N(c2ccccc2)c2ccccc2)cc1	-6.2*	i	i	i	i
COc1cccc(CNCCc2c[nH]c3ccccc23)c1OC	-2	i	i	i	i
c1cc2c(cc1N1CCCCC1)C1CC2CCN1 (configuration not stated)	·	·	i	·	·
CN(C)c1ccc(/C=C/[N+](=O)[O-])cc1	-6.3*	i	i	i	i
Oc1ccccc1-[n+]1c(-c2ccccc2)cc(-c2ccccc2)cc1-c1ccccc1	-12*	i	i	i	i
CN1CCN(CCOC2c3ccccc3CSc3ccc(Cl)cc32)CC1 (configuration not stated)	-4.8*	i	i	i	i
COc1cc2c(cc1OC)C13CCN4C=C5CCOC6CC(=O)N2C1C6C5CC43 (configuration not stated)	·	i	i	·	·
